Several values for one entry are separate records, joined by “and”; a condition that tells them apart may be missing. Identical values can stand only once. Results filed as inconclusive are left out. Activity calls are given as the source filed them. Calls follow the shape of the dose curve; as a rule, active = well fitted inhibition curve with a large enough effect; inconclusive = small, poorly fitted or top-dose-only effect; inactive = flat fitted curve, though single readings scatter.
Experiment: qHTS drug screen for cell cycle checkpoint inhibitors in PARPi-resistant BRCA-mutant ovarian cancer cell lines. (AID 1963452)
Settings: PEO1/OlaR viability, CellTiter-Glo luminescence, 96 h; measured here: PEO1 parental Z-AUC; stronger effect = lower value
In short: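 PEO1, PEO4 and PEO1/OlaR ovarian cancer cells, 600 per well, exposed 96 h at 37C to a dilution series. Viability read by CellTiter-Glo luminescence, normalized to DMSO and empty wells; activity summarized as Z-AUC.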

Compound	Z-AUC
CN(N=O)C(=O)N[C@@H]1[C@@H](O)[C@H](O)[C@@H](CO)O[C@@H]1O	0.655
C[C@H]1O[C@@H](n2cc(F)c(=O)[nH]c2=O)[C@H](O)[C@@H]1O	1.13
CCCCN(CCCC)CC(O)c1cc(Cl)cc2c1-c1ccc(Cl)cc1/C2=C/c1ccc(Cl)cc1 (centres undefined)	-0.362
CCN(CC)CCNC(=O)c1c(C)[nH]c(/C=C2\C(=O)Nc3ccc(F)cc32)c1C	-0.162
CC(=O)OCC(=O)[C@@]1(O)CC[C@H]2[C@@H]3CCC4=CC(=O)CC[C@]4(C)[C@H]3C(=O)C[C@@]21C	-0.142
O=C1Nc2ccc(Cl)cc2[C@@](C#CC2CC2)(C(F)(F)F)O1	-0.432 and 0.539
CC(=O)O[C@@]12CO[C@@H]1C[C@H](O)[C@@]1(C)C(=O)[C@H](O)C3=C(C)[C@@H](OC(=O)[C@H](O)[C@@H](NC(=O)OC(C)(C)C)c4ccccc4)C[C@@](O)([C@@H](OC(=O)c4ccccc4)[C@H]21)C3(C)C	-2.65
Nc1ncnc2c1ncn2[C@@H]1O[C@H](CO)[C@@H](O)[C@H]1O	0.71
Cn1c(=O)c2c(ncn2CC2OCCO2)n(C)c1=O	-0.316
CC(C)c1c(C(=O)Nc2ccccc2)c(-c2ccccc2)c(-c2ccc(F)cc2)n1CC[C@@H](O)C[C@@H](O)CC(=O)O	-0.99
CCN(CC)CCCC(C)Nc1c2ccc(Cl)cc2nc2ccc(OC)cc12 (centres undefined)	-1.15
CC[C@H]1CN2CCc3cc(OC)c(OC)cc3[C@@H]2C[C@@H]1C[C@H]1NCCc2cc(OC)c(OC)cc21	-0.835
NC(=O)c1ncn([C@@H]2O[C@H](CO)[C@@H](O)[C@H]2O)n1	-0.186
COc1ccc2[nH]c(S(=O)Cc3ncc(C)c(OC)c3C)nc2n1 (centres undefined)	-0.26
OC[C@H]1O[C@@H](O[C@@H]2[C@@H](CO)O[C@](O)(CO)[C@H]2O)[C@H](O)[C@@H](O)[C@H]1O	-0.31
Cc1c(O)cccc1C(=O)N[C@@H](CSc1ccccc1)[C@H](O)CN1C[C@H]2CCCC[C@H]2C[C@H]1C(=O)NC(C)(C)C	-0.979
CC1=C(/C=C/C(C)=C/C=C/C(C)=C/C(=O)O)C(C)(C)CCC1	0.0467
NC(=O)c1ncn([C@@H]2O[C@H](CO)[C@@H](O)[C@H]2O)c1N	-0.745

Same assay, conditions: PEO1/OlaR viability, CellTiter-Glo luminescence, 96 h; measured here: PEO4 Z-AUC; stronger effect = lower value

Compound	Z-AUC
CN(N=O)C(=O)N[C@@H]1[C@@H](O)[C@H](O)[C@@H](CO)O[C@@H]1O	0.737
C[C@H]1O[C@@H](n2cc(F)c(=O)[nH]c2=O)[C@H](O)[C@@H]1O	1.52
CCCCN(CCCC)CC(O)c1cc(Cl)cc2c1-c1ccc(Cl)cc1/C2=C/c1ccc(Cl)cc1 (centres undefined)	-0.228
CCN(CC)CCNC(=O)c1c(C)[nH]c(/C=C2\C(=O)Nc3ccc(F)cc32)c1C	-0.0779
CC(=O)OCC(=O)[C@@]1(O)CC[C@H]2[C@@H]3CCC4=CC(=O)CC[C@]4(C)[C@H]3C(=O)C[C@@]21C	-0.613
O=C1Nc2ccc(Cl)cc2[C@@](C#CC2CC2)(C(F)(F)F)O1	-0.62 and -0.612
CC(=O)O[C@@]12CO[C@@H]1C[C@H](O)[C@@]1(C)C(=O)[C@H](O)C3=C(C)[C@@H](OC(=O)[C@H](O)[C@@H](NC(=O)OC(C)(C)C)c4ccccc4)C[C@@](O)([C@@H](OC(=O)c4ccccc4)[C@H]21)C3(C)C	-3.1
Nc1ncnc2c1ncn2[C@@H]1O[C@H](CO)[C@@H](O)[C@H]1O	1.16
Cn1c(=O)c2c(ncn2CC2OCCO2)n(C)c1=O	0.00528
CC(C)c1c(C(=O)Nc2ccccc2)c(-c2ccccc2)c(-c2ccc(F)cc2)n1CC[C@@H](O)C[C@@H](O)CC(=O)O	-1.27
CCN(CC)CCCC(C)Nc1c2ccc(Cl)cc2nc2ccc(OC)cc12 (centres undefined)	-1.09
CC[C@H]1CN2CCc3cc(OC)c(OC)cc3[C@@H]2C[C@@H]1C[C@H]1NCCc2cc(OC)c(OC)cc21	-0.876
NC(=O)c1ncn([C@@H]2O[C@H](CO)[C@@H](O)[C@H]2O)n1	-0.149
COc1ccc2[nH]c(S(=O)Cc3ncc(C)c(OC)c3C)nc2n1 (centres undefined)	0.544
OC[C@H]1O[C@@H](O[C@@H]2[C@@H](CO)O[C@](O)(CO)[C@H]2O)[C@H](O)[C@@H](O)[C@H]1O	-0.255
Cc1c(O)cccc1C(=O)N[C@@H](CSc1ccccc1)[C@H](O)CN1C[C@H]2CCCC[C@H]2C[C@H]1C(=O)NC(C)(C)C	-1.07
CC1=C(/C=C/C(C)=C/C=C/C(C)=C/C(=O)O)C(C)(C)CCC1	0.421
NC(=O)c1ncn([C@@H]2O[C@H](CO)[C@@H](O)[C@H]2O)c1N	-0.555

Experiment: qHTS profiling for inhibitors of Plasmodium falciparum proliferation (AID 504749);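 also: 0% = DMSO vehicle and full inhibition = artemisinin control; nearly all actives have a fitted effect of over 60% in size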
Settings: P. falciparum in erythrocytes, SYBR Green DNA, 72 h; at 28.7 µM (top of the series); parasite line A
In short: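 In a 72 h erythrocytic culture (37 C, humidified, 5% CO2) at 2.5% hematocrit and 0.3% starting parasitemia, compounds were tested; SYBR Green I in detergent lysis buffer stained parasite DNA overnight.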

Compound	activity, negative = inhibition
O=C(O)c1ccccc1O	0.135% (inactive)
Cc1c(Cl)cccc1Nc1ccccc1C(=O)O	-2.73% (inactive)
C[C@H]1O[C@@H](n2cc(F)c(=O)[nH]c2=O)[C@H](O)[C@@H]1O	3.03% (inactive)
CCCCOC(=O)c1ccc(O)cc1	8.74% (inactive)
CCCCCCCCCCCCCCCC(=O)NCCO	5.7% (inactive)
CCCn1cnc2c1c(=O)n(CCCCC(C)=O)c(=O)n2C	-5.61% (inactive)
Cc1cc(C(C#N)c2ccc(Cl)cc2)c(Cl)cc1NC(=O)c1cc(I)cc(I)c1O (centres undefined)	8.49% (inactive)
COC(=O)C1=C(C)NC(C)=C(C(=O)OC)C1c1ccccc1[N+](=O)[O-]	-7.51% (inactive)
O=S(=O)(O)c1cc(I)c(O)c2ncccc12	12% (inactive)
Nc1ncnc2c1ncn2[C@@H]1O[C@H](CO)[C@@H](O)[C@H]1O	7.65% (inactive)
Cc1ccc(C(C)C)cc2c(C)ccc1-2	-17.3% (inactive)
NC1CCN(c2cccc(Cl)n2)CC1	13.3% (inactive)
O=C1O[C@H]([C@@H](O)CO)C(O)=C1O	10.5% (inactive)
Cn1c(=O)c2c(ncn2CC2OCCO2)n(C)c1=O	-11.9% (inactive)
CC12CCC(CC1)C(C)(C)O2	9.21% (inactive)
CC[C@@]1(c2ccccc2)NC(=O)N(C)C1=O	-2.42% (inactive)
CC1=C(CC(=O)O)c2cc(F)ccc2/C1=C\c1ccc(S(C)=O)cc1 (centres undefined)	-3.64% (inactive)
CC1=C(/C=C/C(C)=C/C=C/C(C)=C/C(=O)O)C(C)(C)CCC1	11.8% (inactive)

From PubChem BioAssay (NCATS)
